Compound activity from PubChem BioAssay.
Shown are actives, neighbours in structure and some others; about 10% of the full set was active somewhere.
Luciferase inh: Firefly luciferase inhibition profiling of diverse chemical library using quantitative high-throughput screening; purified P. pyralis luciferase, luminescence, biochemical; Luciferin 4-monooxygenase (Photinus pyralis), P08659; AID 1347043, 2019; 2.5% of 76,000 active; Potency, µM (doses to about 115 µM), usual class: inhibitors; also: nearly all actives have a fitted effect of over 65% in size
Target sequence (P08659 whole entry, looked up): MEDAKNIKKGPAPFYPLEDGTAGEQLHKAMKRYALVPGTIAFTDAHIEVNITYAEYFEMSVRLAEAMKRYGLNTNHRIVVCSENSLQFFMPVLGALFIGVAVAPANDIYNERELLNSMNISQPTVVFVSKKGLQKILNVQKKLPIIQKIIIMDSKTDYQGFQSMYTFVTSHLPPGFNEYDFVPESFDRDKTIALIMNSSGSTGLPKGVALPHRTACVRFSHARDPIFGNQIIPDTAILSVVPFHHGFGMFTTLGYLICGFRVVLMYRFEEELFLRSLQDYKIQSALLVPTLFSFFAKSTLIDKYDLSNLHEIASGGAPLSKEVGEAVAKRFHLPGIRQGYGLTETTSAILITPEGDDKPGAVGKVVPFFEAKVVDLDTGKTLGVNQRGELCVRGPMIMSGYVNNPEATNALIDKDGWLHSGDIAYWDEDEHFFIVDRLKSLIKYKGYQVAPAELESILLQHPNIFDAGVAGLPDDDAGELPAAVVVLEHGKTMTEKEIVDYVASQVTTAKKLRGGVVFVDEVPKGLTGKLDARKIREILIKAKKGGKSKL
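Luminescence read by CCD imager after adding enzyme (10nM final) to wells holding compound, titrated in qHTS. Substrates 10uM each D-luciferin and ATP; buffer 50mM Tris acetate pH 7.5, 10mM Mg acetate, Tween-20, BSA.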
HEK cytotox: Cytotoxic Profiling in HEK 293 Cell Line of Diverse Libraries Using Quantitative High-Throughput Screening; HEK 293 viability, ATP luminescence (CellTiter-Glo), 48-72 h; Potency, µM (top dose mostly 115 µM), most hits filed as inhibitors; 6.6% of 94,000 active; also: nearly all actives have a fitted effect of over 60% in size
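Luminescence from cellular ATP, measured with CellTiter-Glo, indicates HEK 293 viability. Cells plated at 250 cells/well are treated with compound for 48 or 72 hr at 37 degree Celsius before reagent addition.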
NIH3T3 tox: Cytotoxic Profiling in NIH 3T3 Cell Line of Diverse Libraries Using Quantitative High-Throughput Screening; NIH 3T3 viability, CellTiter-Glo ATP luminescence, 48-72 h; Potency, µM (top dose mostly 96.7 µM), usual class: inhibitors; 4.3% of 94,000 active; AID 1345082, 2018; also: nearly all actives have a fitted effect of over 55% in size
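Cells were seeded at 400 per well, treated with pin-transferred compound, and kept 48 or 72 hr at 37 °C before CellTiter-Glo addition and luminescence imaging of cellular ATP.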
NPR1 antag: Natriuretic polypeptide receptor (hNpr1) antagonism - Primary qHTS; Atrial natriuretic peptide receptor 1 (Homo sapiens), P16066; HEK293 hNpr1 GloSensor cGMP, ANP-stimulated luminescence; Potency, µM (highest dose often 46.3 µM), hits mostly inhibitors; 1.6% of 76,000 active; calls by dose curve; also: nearly all actives have a fitted effect of over 60% in size
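Compound pre-incubated 30 min at room temperature on GloSensor-loaded HEK293 cells stably carrying hNpr1 and the pGS-40F cGMP biosensor. Stimulation uses hNppA at 0.1 nM final; luminescence is taken at baseline and 20 min post-agonist.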
GPT2 inhibitor: Primary qHTS assay for inhibitors of Glutamate pyruvate transaminase 2 (GPT2) | Alanine aminotransferase 2 (Homo sapiens), Q8TD30 | Recombinant GPT2, coupled pyruvate oxidase/HRP Amplex Red fluorescence | Potency, µM (highest dose often 57.7 µM), usual class: inhibitors | 0.25% of 100,000 active; also: nearly all actives have a fitted effect of over 60% in size
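Recombinant GPT2 (10ng/uL) with 250uM a-KG and 2mM L-alanine, 30 min at room temperature, in HEPES pH 7.5 buffer. Pyruvate detected by pyruvate oxidase/HRP/Amplex Red fluorescence after 30 min in the dark; AOA (50uM) as positive control.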
A number is an active result; . = inactive; ? = inconclusive; / = not tested or not shown; ! = not active in a repeat; [ ] = another dose, or the depositor's remark. Unless noted, calls follow the shape of the dose curve; as a rule, active = well fitted curve in the direction sought with a large enough effect; inconclusive = small, poorly fitted or top-dose-only effect, or another doubt; inactive = no such curve, though single readings can be large; an effect the other way counts as inactive or inconclusive.

SMILES	Luciferase inh	HEK cytotox	NIH3T3 tox	NPR1 antag	GPT2 inhibitor
COC(=O)c1ccc(COCC2=CC(C)(C)Oc3ccc(OC)cc32)cc1	/	35µM	?	/	/
Cn1ncc2c(-c3ccc(Cl)cc3Cl)cc(C(=O)N3CCN(c4ncccn4)CC3)nc21	/	32µM	45µM	/	.
COc1ccc(CN2CC(OCc3ccccc3F)CN(C(=O)C3=NNC(=O)CC3)CC2=O)cc1 (stereo not drawn)	.	.	.	.	.
CCN1CCN(C(=O)c2ccc3nnc(-c4ccoc4)n3c2)CC1	/	.	.	/	.
O=C1[C@H]2CN(Cc3ccc(F)c(Cl)c3)C[C@H]2C(=O)N1Cc1ccc2c(c1)OCO2	.	35.5µM	?	.	.
O=C(Nc1ccc2ncnc(N3CCCCC3)c2c1)c1ccc(F)cc1F	.	?	?	.	.
Fc1ccccc1-c1noc(NCc2ccccc2)n1	28µM	?	?	.	.
CN(C)C(CCOc1cccc2ccccc12)c1ccccc1 (stereo not drawn)	/	/	/	/	.
O=C(c1ccccc1F)N1CCC2(CC1)Cc1ccccc1NC2=O	.	50.1µM	?	.	.
CC(=O)Nc1cc(C2CCCC2)nn1C	/	.	.	/	.
CC(C)OC(=O)N1CCC(COc2ccc3c(cnn3CCC(=O)O)c2)CC1	?	.	28.2µM	.	.
O=C1NCc2ccccc2CC12CCN(Cc1ccc(-c3ccccc3)cc1)C2 (stereo not drawn)	/	35.5µM	35.5µM	/	.
Cc1cccc(C2c3cc(OCc4nc(C(=O)NCC5CC5)co4)ccc3CCN2C(=O)C2CC2)c1 (stereo not drawn)	.	?	?	?	.
O=C1OC[C@@H]2CCN(Cc3ccc4c(c3)OCO4)Cc3ccc(F)cc3N12	.	?	.	.	.
COC1C(=O)N(c2cccc(F)c2)C12CCN(Cc1ccc(F)cc1F)CC2 (stereo not drawn)	.	?	?	.	.
COc1ccc(-c2cc(N3CCN(C(=O)c4ccccc4Br)CC3)n[nH]2)cc1	.	?	?	?	.
O=C(Cc1ccccc1)N1CCC2(CC1)CC(N(C(=O)c1ccccc1)C1CC1)CCO2 (stereo not drawn)	.	?	.	.	.
Cc1nc2ccc(C(=O)N3CCCC(C)(Cc4ccc5c(c4)OCO5)C3)cc2o1 (stereo not drawn)	?	?	?	.	.
O=C(NCC(F)(F)F)c1cc(-c2cc(Cl)cc(Cl)c2)c2cccn2n1	/	40µM	?	/	.
O=C(c1ccc(Cl)cc1)N1CCC2(CC1)CC(c1cccc(C(F)(F)F)c1)=NO2	/	31.6µM	?	/	/
O=C(CN1CCOCC1)N1CCNc2cnc(Nc3ccc(-n4ccnc4)cc3)nc2C1	.	.	40µM	.	.
Cn1ncc2c(C(=O)NCC(F)F)cc(-c3ccc(Cl)cc3Cl)nc21	/	.	?	/	.
Cc1cc(C)cc(NC(=O)N2[C@@H]3CC[C@H]2CC(NC(=O)c2ccc(F)cc2)C3)c1 (stereo partly drawn)	.	40µM	?	.	.
O=C1NCc2ccccc2CC12CCCN(CCCc1ccccc1)C2 (stereo not drawn)	/	?	?	/	.
O=C(Cc1cccc(F)c1)N1CCCC(Cc2nc(C3CCOCC3)no2)C1 (stereo not drawn)	.	.	.	.	.
SMILES	Luciferase inh	HEK cytotox	NIH3T3 tox	NPR1 antag	GPT2 inhibitor
O=C(NC1CCCN(c2ccc3nnc(-c4ccccc4)n3n2)C1)c1ccc(Cl)nc1 (stereo not drawn)	/	28.2µM	?	/	/
O=S(=O)(c1ccccc1)N1CCC(c2nc(CCOCC3CC3)no2)C1 (stereo not drawn)	.	.	?	.	.
COc1ccc(NC(=O)c2ccc(CN3C(=O)NC4(CCOCC4)C3=O)cc2)cc1	28µM	.	.	.	.
CCN1c2cc(C(=O)Nc3cccc(C)c3)ccc2C(=O)N2CCCC21 (stereo not drawn)	.	?	?	.	.
CN(C)Cc1c(C(=O)NCCOc2ccc(C(=O)NO)cc2)oc2ccccc12	/	/	/	/	31µM!
Cn1ccc(NC(=O)[C@@H]2C[C@H](c3ccc(F)cc3)N(Cc3ccccc3Cl)C2)n1	.	50µM	?	?	.
Cc1noc(C)c1-c1cc2cc(CO)oc2c(NCCOc2ccccc2)n1	.	?	?	.	.
O=C(CC1CCCN(c2cnn(CC3CC3)c(=O)c2)C1)N1CCN(c2ccccc2)CC1 (stereo not drawn)	.	50µM	?	?	.
CCOc1cc(=O)n2c(c1C(=O)Nc1ccc(SC)cc1)CCCC2	.	.	.	.	.
C[S+](=O)([O-])N1CCC(Cn2ccc3c(N4CCOCC4)nc(-c4ccncc4)cc32)CC1	.	?	28.2µM	.	.
COc1ccc(Nc2ccnc(N3CCC(C(=O)NC4CCCC4)CC3)n2)cc1	/	?	35.5µM	/	.
O=C(NCCC1=CCCCC1)C1CCN(C(=O)c2ncn3c2COC(c2ccc(Cl)cc2)C3)CC1 (stereo not drawn)	?	?	.	.	.
Cc1cc2cc(-c3c(C)noc3C)nc(NC3CC3)c2o1	.	?	?	.	.
CC1=C[C@@H](CO)[C@H](C(C)C)C[C@H]1CC(=O)NCc1ccc(C(F)(F)F)cc1	.	39.8µM	?	.	.
COc1ccccc1-c1ccc(CN2CCC(NC(=O)c3cccc(Cl)c3)C2)cc1 (stereo not drawn)	/	20µM	22µM	/	/
Cc1ccsc1-c1[nH]nc2ncc(-c3ccc(F)cc3)nc12	.	71µM	?	.	.
COc1ccc(-c2noc([C@@H]3C[C@@H](O)CN3C3CCN(C)CC3)n2)cc1	70.8µM	.	.	.	.
COC(=O)c1ccccc1NC(=O)O[C@@H]1CO[C@H]2[C@@H]1OC[C@@H]2Nc1nccc(-c2ccc3c(c2)OCO3)n1	.	.	.	.	.
CC1=C[C@@H](CNS(=O)(=O)c2ccccc2)[C@H](C(C)C)C[C@H]1Cc1nc2ccncc2[nH]1	.	71µM	79µM	.	.
Cn1nccc1-c1ccc2ncn(-c3ccc(F)cc3F)c(=O)c2n1	.	63.1µM	?	.	.
Cc1ccc(C(=O)NC2CCN(Cc3cccc(-c4cccc(C)c4)c3)CC2)cc1	/	40µM	32µM	/	.
O=C(NCCc1cccc(F)c1)C1CCCN(C2CCN(C(=O)C3CC3)CC2)C1 (stereo not drawn)	.	.	.	.	.
Cc1ncc(CN2CCC(C(=O)Nc3cccc(-c4cc5ccccc5[nH]4)c3)CC2)cn1	.	20µM	?	.	.
